This is an account of results in PubChem BioAssay AID463173 (ICCB-Longwood Screening Facility, Harvard Medical School, 2010).

The whole screen tested about 52,000 compounds, of which about 4,300 (8.3%) were called active. Cut-off read from the data, not from the text of the source: active = survival mostly below about 52% (no sharp cut-off); inactive = mostly above about 56%. Only a selection was taken, and actives are over-represented in it overall.

For the assay, the system named is DeltatarO mutant. Put plainly: growth inhibition of S. aureus wild type versus tarO mutant, primary screen, teichoic acid synthesis inhibitors, RN4220, OD600 (AID 463173). Conditions: OD600, 18 h, active compounds read low, screened at 18.75 µg/mL (by protocol).
As to `Cc1nnc2c3ccccc3nc(N3CCN(c4ccccc4)CC3)n12`, the survival was 77% (inactive).

With `Cc1n[nH]c(=S)n1CC(=O)n1c2c(c3ccccc31)CCCC2`, the survival is 91% (inactive). As for `Cc1cccc(-c2nc(CSc3nncn4c3cc3sccc34)c(C)o2)c1`, the survival was 75% (inactive).

For `CCNC(=S)Nc1cc(-c2ccc(Cl)cc2)[nH]n1`, the survival is 20% (active).

Consider `CS(=O)(=O)n1nc(-c2ccco2)nc1NCc1ccccc1Cl`, for which the survival is 61% (inactive). In the case of `O=C(Cn1c(=O)c2ccccc2n(CC(=O)Nc2ccc(F)cc2F)c1=O)NCCc1ccccc1` it was 81% (inactive); in that of `CC(=O)c1ccc(N2CCN(S(=O)(=O)c3ccc(-c4cc(C)no4)s3)CC2)cc1`, -5% (active); in that of `COc1cccc(CNC(=O)CCc2c(C)nn(-c3ccc(N4CCOCC4)nn3)c2C)c1`, 100% (inactive). Then `Cc1ccc(CNC(=O)C(=O)NCC(c2cccs2)S(=O)(=O)c2ccc(C)cc2)cc1` (stereo unspecified), with 98% (inactive).

As for `C=CCn1c(C)c(C=C(C#N)C#N)c2ccccc21`, the survival is 99% (inactive). As for `COc1ccccc1Nc1ncnc2scc(-c3ccc(F)cc3)c12`, the survival was 115% (inactive). In the case of `COc1ccccc1CC(=O)Nc1cccc(C)n1` it was 97% (inactive); in that of `Cc1ccc(Cn2c(=O)n(Cc3ccccc3)c(=O)c3oc4ccccc4c32)cc1`, 69% (inactive); in that of `COc1cc2ccccc2cc1C(=O)Nc1ccc2oc(-c3ccccc3)nc2c1`, 8% (active). In the case of `CCOc1ccc(N2CC(NC(=O)c3ccc(S(=O)(=O)N4CCOCC4)cc3)CC2=O)cc1` (stereo unspecified) it was 47% (active); in that of `O=C1CC(c2nnc(Cc3ccc(F)cc3Cl)o2)CN1c1ccccc1` (stereo unspecified), 133% (inactive). In the case of `O=C(NCc1ccco1)C1CCN(C(=O)N2CCOc3ccccc32)CC1` it was 80% (inactive); in that of `CC(C)(C)c1ccc(-c2nc(SCC(=O)Nc3ccc(Cl)cc3)[nH]c(=O)c2C#N)cc1`, -2% (active).

For `CC(C)(C)c1ccc(S(=O)(=O)c2cnc(SCC(=O)Nc3ccc4c(c3)OCCO4)[nH]c2=O)cc1`, the survival is 120% (inactive). Then `CCOC(=O)N1CCC(NC(=O)c2cnn(-c3ccccc3)c2C2CCN(C(=O)OC(C)(C)C)CC2)CC1`, with 117% (inactive). Then `O=C(Nc1cccs1)Nc1cc(C(F)(F)F)ccc1Cl`, with 11% (active); and `CCOC(=O)Cc1c(C)nc2cc(C)nn2c1C`, with 98% (inactive); and `Cc1cccc(NC(=O)c2cc3c(=O)n(Cc4cccnc4)ccc3nc2C)c1`, with 0% (active). Consider `CCOC(=O)Cc1c(C)nc2c(-c3ccc(Cl)cc3)c(C(F)(F)F)nn2c1C`, for which the survival is 63% (inactive). Then `O=C(NCc1ccccc1Cl)c1ccc(Nc2nc3ccccc3n3nnnc23)cc1`, with 84% (inactive); and `CCN(C(=O)CCS(=O)(=O)c1cccc2nsnc12)c1cccc(C)c1`, with 74% (inactive).

Regarding `COC(=O)c1ccccc1NC(=O)c1ccc(COc2ccccc2Cl)o1`, the survival is 63% (inactive).

For the molecule `CCN(CC)CCCNC(=O)CSc1nc2nc(C)c(Cc3ccccc3C)c(C)n2n1`, the survival was 75% (inactive). Then `CCc1ccc(-n2nc(C)c3c(C(=O)Nc4ccc(Cl)cc4)cc(C)nc32)cc1`, with 66% (inactive); and `COc1ccc(-c2cc(-c3ccc(C)cc3)nc3c2COc2ccccc2-3)cc1`, with 72% (inactive); and `CCOC(=O)c1c(S(=O)(=O)N2CCCC(C(=O)Nc3cccc(C#N)c3)C2)c(C)n(C)c1C` (stereo unspecified), with 67% (inactive). Regarding `COc1cccc(CSc2nc3n(n2)C(c2ccccc2C)C(C(=O)Nc2ccccc2OC)=C(C)N3)c1` (stereo unspecified), the survival was 69% (inactive). Then `Cc1ccc(CNC(=O)Cn2c(=O)n(-c3ccc(C)c(F)c3)c(=O)c3sc4ccccc4c32)cc1`, with 75% (inactive); and `O=C(Nc1nc2ccc(Cl)cc2s1)c1cc(=O)c2ccccc2o1`, with 32% (active). In the case of `Cc1ccc(S(=O)(=O)N(C)c2ccc3sc(C)nc3c2)cc1` it was 91% (inactive); in that of `Cc1cc(C)cc(Nc2cc(C)nc3nc(-c4ccco4)nn23)c1`, 94% (inactive). In the case of `CC1CCc2nc3ncn(Cc4ccc(Cl)cc4)c(=O)c3cc2C1` (stereo unspecified), the survival was 85% (inactive). For the molecule `CCOc1cc(C2C(C(=O)OC)=C(C)NC3=C2C(=O)c2ccccc23)c(Br)cc1OC` (stereo unspecified), the survival was 52% (inactive). In the case of `Cc1cc2nn(-c3ccc(F)cc3)nc2cc1NC(=O)c1cc(Cl)ccc1Cl` it was 141% (inactive); in that of `CCC(Sc1ncnc2sc3c(c12)CCCC3)C(=O)OCC(C)C` (stereo unspecified), -6% (active). Then `CCOC(=O)c1scc(-c2ccc(C)cc2)c1S(=O)(=O)Nc1ccc(OC)c(Cl)c1`, with 77% (inactive); and `CC(C(=O)Nc1ccc(F)c(Cl)c1)N1Cc2ccccc2C1=O` (stereo unspecified), with 8% (active).

In the case of `O=C(NCC(c1cccnc1)N1CCc2ccccc21)c1ccc(F)cc1` (stereo unspecified), the survival is 100% (inactive). Then `CC(C)CCNC(=O)CSc1nc2ccccc2nc1Cc1ccccc1`, with 82% (inactive). Then `CS(=O)(=O)NCc1ccc2c(c1)OCO2`, with 92% (inactive). Then `CCN(CC)c1ccc2cc(-c3nnc(-c4cccc(Cl)c4)o3)c(=O)oc2c1`, with 69% (inactive). For `CCN(C(=O)CSc1nc2ccccc2n1Cc1ccc(F)cc1Cl)c1ccccc1`, the survival is 77% (inactive).

`Cc1cc(NC(=O)CCNS(=O)(=O)c2ccc3c(c2)CCCC(=O)N3)ccc1Br`: the survival was 76% (inactive).

For the molecule `Cc1ccc2c(c1)c(=O)c1ccccc1n2CCCC(=O)Nc1cc(Cl)ccc1C`, the survival is 113% (inactive). In the case of `CCOC(=O)c1cccc(NC(=O)Cn2c(CC(=O)N3CCCC3)nc3ccccc32)c1` it was 83% (inactive); in that of `CCc1cccc(CC)c1NC(=O)c1ccc2c(c1)CCN2S(=O)(=O)c1ccccc1`, 60% (inactive). In the case of `Cc1ccc(NC(=O)CN(C)S(=O)(=O)c2ccc3c(c2)CCC(=O)N3)c(C)c1` it was 85% (inactive). Then `Cc1ccc(CCNC(=O)CSCc2nc(-c3ccc(C)cc3)oc2C)cc1`, with 26% (active).

As to `O=C(O)CN1C(=O)/C(=c2\sc3nc4ccccc4n3c2=O)c2ccccc21`, the survival is 81% (inactive). In the case of `CC(=O)c1ccc(NC(=O)c2noc3c2CSc2ccccc2-3)cc1` it was 54% (inactive). Then `CCCCC(=O)N1CCc2cc(OC)c(OC)cc2C1COc1ccc(C(=O)OCC)cc1` (stereo unspecified), with 70% (inactive); and `CCN(CC)c1ccc(CNCCCSc2nnnn2C)cc1`, with 88% (inactive). Consider `CCOc1ccc(NC(=O)Cn2c(=O)n(-c3cccc(OC)c3)c(=O)c3c4c(sc32)CCCC4)cc1`, for which the survival was 95% (inactive).

Turning to `CCc1ccc(-c2nn(CC(=O)NC3CCCC3)c3c2cnc2ccc(F)cc23)cc1`, the survival was 105% (inactive). Then `Cn1c(=O)c2c(nc(NCc3ccccc3)n2Cc2ccccc2)n(C)c1=O`, with 38% (active); and `COC(=O)c1c(NC(=O)C2c3ccccc3Oc3ccccc32)sc2c1CCC(C)C2` (stereo unspecified), with 56% (inactive). In the case of `CCCCCn1c(CNC(=O)c2ccccc2)nc2ccccc21` it was 67% (inactive); in that of `COc1ccc(-c2nc3cc(C)ccn3c2NC(=O)c2cccc(F)c2)cc1`, 53% (active); in that of `CCn1cc(C(=O)N2CCN(c3ccc(F)cc3)CC2)c(=O)c2cc(S(=O)(=O)N(C)C3CCCCC3)ccc21`, 73% (inactive). As for `CCN1C(=O)c2ccccc2Sc2ccc(NC(=O)Nc3ccccc3OC)cc21`, the survival is 61% (inactive). In the case of `COc1ccc(CCn2c3c(c(=O)[nH]c2=O)C(NC(=O)c2ccc(C(C)(C)C)cc2)(C(F)(F)F)C(=O)N3)cc1OC` (stereo unspecified) it was 91% (inactive). Then `Cc1ccccc1NC(=O)c1c(C)oc2ccc(O)c(CN(C)Cc3ccccc3)c12`, with 81% (inactive). Then `Cc1ccc(CC(=O)Nc2c(C(=O)N3CCN(c4ccccc4F)CC3)oc3ccccc23)cc1`, with 74% (inactive). For `O=C(CCn1c(=O)c2cccn2c2ccc(F)cc21)NCCc1ccccc1`, the survival was 42% (active). Then `CCc1ccc(NC(=O)c2cc(-c3cccs3)on2)cc1`, with 161% (inactive); and `CCCCN1CC(c2nc3ccccc3n2CCCCOc2c(C)cccc2C)CC1=O` (stereo unspecified), with 46% (active). Then `COc1ccc(-c2cc(C(F)(F)F)nc(SCCC(=O)Nc3ccccc3F)n2)cc1`, with 77% (inactive); and `CNS(=O)(=O)c1cn(CC(=O)Nc2ccc(C)c(N(C)C)c2)cc1S(=O)(=O)NC`, with 83% (inactive). Take `COC(=O)c1ccccc1NC(=O)c1ccc2c(c1)CCN2S(=O)(=O)c1ccc(Cl)cc1`: the survival was 69% (inactive). For the molecule `COc1ccc(C)cc1NC(=O)CN1C(=O)COc2ccc(S(=O)(=O)N3CCC(C)CC3)cc21`, the survival is 69% (inactive).

In the case of `CCC(C)c1ccc(NC(=O)C2CCCN(c3ncccn3)C2)cc1` (stereo unspecified), the survival was 81% (inactive). On to `COc1ccc(Br)cc1[C@@H]1Nc2ccc(C(=O)O)cc2[C@@H]2C=CC[C@@H]21`, for which the survival is 36% (active). Then `Cc1cc(N2CCN(c3ccc(F)cc3)CC2)n2cnnc2n1`, with 79% (inactive); and `CCOc1ccc(-n2c(SCC(=O)N3CCOCC3)nc3c([nH]c4ccccc43)c2=O)cc1`, with 0% (active).

Take `O=C(NCc1ccccc1Cl)c1ccc2c(c1)N(Cc1ccccc1)C(=O)CS2`: the survival is 101% (inactive).

For `Cc1nc(N=C(N)N)nc2cc3c(cc12)OCO3`, the survival was 91% (inactive). In the case of `COc1ccc(NC(=O)Cn2c(=O)n(-c3cc(C)cc(C)c3)c(=O)c3oc4ccccc4c32)cc1OC` it was 68% (inactive). Then `CCOc1ccc(S(=O)(=O)N2Cc3ccccc3CC2C(=O)Nc2ccc(NC(C)=O)cc2)cc1` (stereo unspecified), with 69% (inactive); and `COc1ccc(CNC(=O)CSc2nc3cc4c(cc3cc2C#N)OCCO4)cc1`, with 96% (inactive). Then `CCOc1ccc(-n2c(-c3ccc(OC)cc3)cc3c2CC(C)(C)CC3=O)cc1`, with 15% (active).

Consider `Cc1ccc(C)c(Nc2cc(C(=O)NC3CCCC3)c3ccccc3n2)c1`, for which the survival was 87% (inactive). In the case of `Cc1ccc(NC(=O)CSc2n[nH]c(-c3ccc(F)cc3)n2)cc1F` it was 128% (inactive); in that of `O=C(O)/C=C/C(=O)Nc1nnc(-c2ccccc2F)s1`, 97% (inactive); in that of `COc1ccc(CNc2ccc(-c3ccc(OC)cc3)nn2)cc1`, 80% (inactive). Then `O=C(CS(=O)(=O)c1cccc2nsnc12)Nc1ccccc1Cl`, with 71% (inactive); and `CCOC(=O)c1ccc(N2C(=O)c3n[nH]c(-c4cccs4)c3C2c2ccc(CC)cc2)cc1` (stereo unspecified), with 99% (inactive). Then `Cc1ccc(NC(=O)C2CC(=O)N(c3ccc(OC(C)C)cc3)C2)cc1` (stereo unspecified), with 82% (inactive); and `CCOC(=O)c1c(C)n(-c2ccccc2)c2ccc(OC(=O)c3ccccc3)cc12`, with 3% (active); and `Cc1ccc(C)c(N2CCN(c3nc4ccccc4n4c(C)nnc34)CC2)c1`, with 77% (inactive). Regarding `Cc1ccc(CNC(=O)C(=O)NCC(c2ccco2)S(=O)(=O)c2cccs2)cc1` (stereo unspecified), the survival was 101% (inactive). Then `Cc1ccccc1-c1noc(CSc2nc(-c3ccc(F)cc3)cc(=O)[nH]2)n1`, with 37% (active); and `C=CCc1c(C)nc2nc(SCC(=O)Nc3ccc(C)c(C)c3)nn2c1C`, with 75% (inactive).

As for `CCOc1ccc(CNC(=O)CCn2c(=O)c3cccn3c3ccc(F)cc32)cc1`, the survival is 45% (active). Then `CC(C)=NOC1=NS(=O)(=O)c2ccccc21`, with 92% (inactive); and `COc1ccc(OC)c(CNc2ncnc3onc(C)c23)c1`, with 129% (inactive). Then `Cc1cccc(NC(=O)C2CCN(S(=O)(=O)c3cccc4nsnc34)CC2)c1C`, with 88% (inactive).
